From PubChem BioAssay come the findings set out here.

Active and inactive are the calls of the source.

Experiment [1] deals with Albumin (Bos taurus) (UniProt P02769). As to the kind of experiment: bovine serum albumin binders on microarray, profiling panel, artefact control for SMM control protein annotation, biochemical, small-molecule microarray, Alexa647 label, 635/667 nm fluorescence (AID 1118).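 Note: score merges 667 nm emission intensity and signal-to-noise per printed compound spot.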 Conditions: BSA-A647 binding, fluorescence 635 nm, higher = more signal.
A short description of experiment [2]: small-molecule microarray binders of probe aXIP, primary screen, biochemical, NeuroSMM set, 635/667 nm fluorescence (AID 1119).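 Note: probe is the protein aXip251-270 applied at 1 µg/mL to compound-printed slides; binding of probe to printed compounds measured as 667 nm fluorescence plus signal to noise.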 Conditions: higher = more signal, called active from +8 up or from −8 down.
A short description of experiment [3]: small-molecule binders of probe aNOTCH3, primary screen, biochemical, small-molecule microarray, 635/667 nm fluorescence (AID 1120).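 Note: probe is a biotin-tagged antibody raised against NOTCH3 rather than NOTCH3 protein; score merges spot fluorescence near 667 nm with spot signal to noise.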 Conditions: higher = more signal.
Experiment [4] is described as follows: small-molecule binders of probe aNOTCH2, primary screen, biochemical, small-molecule microarray, 635/667 nm fluorescence (AID 1121).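 Note: score merges feature fluorescence read at 667 nm with its signal to noise.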 Conditions: higher = more signal.
In experiment [5] the target is Carbonic anhydrase 2 (Homo sapiens) (UniProt P00918). As to the kind of experiment: CAII small-molecule binders, profiling panel, biochemical, small-molecule microarray, Alexa647-labelled CAII (AID 1122). Conditions: CAII-A647 binding fluorescence, higher = more signal.
Experiment [6] can be described thus: COS7 lysate on small-molecule microarray, probe aHis, 635 nm (AID 1123).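 Note: z-score combines 667nm fluorescence intensity with signal-to-noise per printed compound spot.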 Conditions: COS7 cell lysate, fluorescence, higher = more signal.
Experiment [7] can be described thus: compound binding in COS7 lysate, probe aLAP1, primary screen, cell lysate, small-molecule microarray (AID 1124).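 Note: lysate comes from COS7 cells expressing LAP1 and is applied at 0.3 µg/mL; score merges spot fluorescence near 667 nm with signal-to-noise over triplicate slides.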 Conditions: probe aLAP1, fluorescence, higher = more signal.
The subject of experiment [8] is Sam68 (KHDRBS1). As to the kind of experiment: Sam68 small-molecule binders, primary screen, biochemical, small-molecule microarray, 635 nm fluorescence (AID 1125).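 Note: score merges 667 nm channel intensity with signal to noise over triplicate slides.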 To be noted: small-molecule microarray binding, higher = more signal.
In experiment [9] the test system is Chordin-like protein 2 (CHRDL2). Briefly: CHRDL2 small-molecule binders, primary screen, biochemical, small-molecule microarray, 635 nm fluorescence (AID 1126).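 Note: printed compound slides probed with Chrdl2 protein at 4 µg/mL for 1 h at 4 C; score merges 667 nm emission intensity with signal to noise over three replicate slides.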 To be noted: small-molecule microarray binding, fluorescence 635 nm; higher = more signal.
In experiment [10] the target is Concanavalin-A (Canavalia ensiformis) (UniProt P02866). Briefly: ConA small-molecule binders, primary screen, artefact control for SMM control protein annotation, biochemical, small-molecule microarray, Alexa647 label, 635 nm (AID 1127).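 Note: z combines 667 nm emission intensity with signal-to-noise across three replicate slides.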 To be noted: ConA-A647 binding fluorescence, higher = more signal.
The nature of experiment [11]: anti-His antibody binders, primary screen, artefact control for SMM control protein annotation, biochemical, small-molecule microarray, 635 nm fluorescence (AID 1128).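 Note: score merges feature fluorescence with signal-to-noise for each printed compound spot.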 To be noted: anti-His Alexa647 antibody binding, higher = more signal.
For experiment [12], the system named is Human papillomavirus type 1a E7 protein (residues 1-88). As to the kind of experiment: HPV1a E7 small-molecule binders, primary screen, biochemical, small-molecule microarray, residues 1-88, 635 nm (AID 1129). To be noted: small-molecule microarray binding, fluorescence 635 nm; higher = more signal.
Experiment [13] concerns the target Focal adhesion kinase 1 (Homo sapiens) (UniProt Q05397). Briefly: small-molecule microarray binders of FAK, primary screen, biochemical, 635/667 nm fluorescence, BSA, DTT (AID 1130).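 Note: composite of spot emission at 667 nm and signal to noise over triplicate slides.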 To be noted: PTK2 binding, 635 nm fluorescence, higher = more signal.
In experiment [14] the test system is Fibrinogen (Alexa647-labelled). Briefly: fibrinogen binders on compound microarrays, profiling panel, artefact control for SMM control-protein annotation, biochemical, small-molecule microarray, 635/667 nm fluorescence (AID 1131).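 Note: z-score merges 667 nm fluorescence with per-spot signal-to-noise over triplicate slides.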 To be noted: fibrinogen-A647 binding fluorescence, higher = more signal.
The target in experiment [15] is Follistatin (Homo sapiens) (UniProt P19883). Briefly: follistatin binders on small-molecule microarrays, primary screen, biochemical, small-molecule microarray, 635/667 nm fluorescence (AID 1132). To be noted: FST binding, 635 nm fluorescence, higher = more signal.
The target in experiment [16] is Fibroblast growth factor 2 (Homo sapiens) (UniProt P09038). As to the kind of experiment: FGF2 binders on small-molecule microarrays, primary screen, biochemical, small-molecule microarray, 635/667 nm fluorescence (AID 1133). Conditions: small-molecule microarray binding, FGF2, fluorescence 635/667; higher = more signal.
Experiment [17] can be described thus: mitochondrial membrane potential change in A549 cells, profiling panel, cell-based, JC-1 fluorescence, basal, 24 h, 100 nL (AID 1138).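 Note: A549 lung adenocarcinoma cells under basal conditions with no added stimulus; test concentration not given here.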 To be noted: higher = more signal.
Experiment [18] concerns Lefty1. Briefly: Lefty1 binders on small-molecule microarrays, primary screen, biochemical, small-molecule microarray, 635/667 nm fluorescence (AID 1139). Conditions: small-molecule microarray binding, fluorescence 635/667; higher = more signal.
Experiment [19] deals with wheat germ agglutinin (Triticum aestivum), Alexa647-labelled. Briefly: wheat germ agglutinin binders on compound microarrays, profiling panel, artefact control for SMM control-protein annotation, biochemical, small-molecule microarray, 635/667 nm fluorescence (AID 1140).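 Note: score merges 667 nm feature emission with signal to noise over triplicate slides.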 Conditions: WGA-A647 binding, 635 nm fluorescence, higher = more signal.
Experiment [20] has as its target Luciferin 4-monooxygenase (Photinus pyralis) (UniProt P08659). Briefly: firefly luciferase enzyme inhibitors, primary screen, biochemical, luminescence, purified enzyme, 2006 set (AID 1141).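 Note: cell-free assay with purified firefly luciferase at 100 ng per well in PBS; test concentration not given here.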 To be noted: SteadyGlo luminescence, 30 min, higher = more signal, called active from +8 up or from −8 down.

Chain of Luciferin 4-monooxygenase (Photinus pyralis) (P08659 whole entry, looked up): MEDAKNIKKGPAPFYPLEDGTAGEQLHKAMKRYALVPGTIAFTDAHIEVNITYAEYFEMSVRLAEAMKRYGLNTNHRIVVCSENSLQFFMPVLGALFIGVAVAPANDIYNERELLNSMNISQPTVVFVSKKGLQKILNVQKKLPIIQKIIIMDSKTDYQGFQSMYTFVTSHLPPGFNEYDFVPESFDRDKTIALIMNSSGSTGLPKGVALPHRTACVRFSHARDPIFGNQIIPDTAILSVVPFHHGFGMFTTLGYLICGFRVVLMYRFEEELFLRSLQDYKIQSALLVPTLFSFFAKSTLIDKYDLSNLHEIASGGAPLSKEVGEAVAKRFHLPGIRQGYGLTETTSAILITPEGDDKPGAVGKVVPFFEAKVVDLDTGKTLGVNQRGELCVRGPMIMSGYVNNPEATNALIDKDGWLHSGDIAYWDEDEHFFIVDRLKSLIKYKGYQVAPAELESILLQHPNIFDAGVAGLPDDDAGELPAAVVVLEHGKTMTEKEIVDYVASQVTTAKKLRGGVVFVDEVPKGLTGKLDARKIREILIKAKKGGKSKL
Chain of Albumin (Bos taurus) (P02769 whole entry, looked up): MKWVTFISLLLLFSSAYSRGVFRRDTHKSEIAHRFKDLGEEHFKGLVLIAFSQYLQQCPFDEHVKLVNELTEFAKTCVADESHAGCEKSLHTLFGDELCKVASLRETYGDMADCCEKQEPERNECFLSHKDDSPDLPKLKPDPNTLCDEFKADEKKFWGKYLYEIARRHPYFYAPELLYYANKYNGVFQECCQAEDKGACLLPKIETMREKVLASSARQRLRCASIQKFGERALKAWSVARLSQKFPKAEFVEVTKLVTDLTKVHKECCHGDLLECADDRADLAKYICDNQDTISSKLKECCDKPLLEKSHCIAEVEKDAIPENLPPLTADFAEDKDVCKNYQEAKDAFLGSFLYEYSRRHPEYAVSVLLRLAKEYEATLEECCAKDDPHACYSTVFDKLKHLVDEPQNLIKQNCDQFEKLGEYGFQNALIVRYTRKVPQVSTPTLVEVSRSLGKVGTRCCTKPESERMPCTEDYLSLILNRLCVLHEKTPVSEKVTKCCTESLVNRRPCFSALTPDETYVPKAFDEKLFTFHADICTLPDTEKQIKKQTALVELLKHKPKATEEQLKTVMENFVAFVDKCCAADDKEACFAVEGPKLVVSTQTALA
Chain of Follistatin (Homo sapiens) (P19883 whole entry, looked up): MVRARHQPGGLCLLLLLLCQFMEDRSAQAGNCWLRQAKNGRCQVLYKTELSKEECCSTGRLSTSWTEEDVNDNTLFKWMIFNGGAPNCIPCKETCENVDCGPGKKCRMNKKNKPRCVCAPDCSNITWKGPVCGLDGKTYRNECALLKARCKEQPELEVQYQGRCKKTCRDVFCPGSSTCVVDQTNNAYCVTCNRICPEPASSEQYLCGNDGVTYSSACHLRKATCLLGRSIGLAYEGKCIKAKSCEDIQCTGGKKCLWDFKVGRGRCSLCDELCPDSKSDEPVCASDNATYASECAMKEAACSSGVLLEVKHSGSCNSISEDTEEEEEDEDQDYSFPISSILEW
Chain of Fibroblast growth factor 2 (Homo sapiens) (P09038 whole entry, looked up): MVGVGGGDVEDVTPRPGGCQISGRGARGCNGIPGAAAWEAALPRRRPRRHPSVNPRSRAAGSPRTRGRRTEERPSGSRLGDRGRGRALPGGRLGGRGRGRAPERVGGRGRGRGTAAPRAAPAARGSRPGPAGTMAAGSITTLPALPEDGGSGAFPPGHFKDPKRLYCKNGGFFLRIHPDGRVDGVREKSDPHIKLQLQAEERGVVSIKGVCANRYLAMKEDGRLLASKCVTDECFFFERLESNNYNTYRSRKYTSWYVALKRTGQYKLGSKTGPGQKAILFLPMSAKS
Chain of Concanavalin-A (Canavalia ensiformis) (P02866 whole entry, looked up): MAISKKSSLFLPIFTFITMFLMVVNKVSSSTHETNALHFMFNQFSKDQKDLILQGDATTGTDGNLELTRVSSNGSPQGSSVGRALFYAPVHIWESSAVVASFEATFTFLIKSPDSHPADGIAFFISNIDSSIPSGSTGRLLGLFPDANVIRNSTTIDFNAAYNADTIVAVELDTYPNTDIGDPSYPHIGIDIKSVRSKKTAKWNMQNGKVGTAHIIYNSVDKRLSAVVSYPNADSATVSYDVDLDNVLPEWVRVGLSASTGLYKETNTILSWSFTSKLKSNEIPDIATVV
Chain of Focal adhesion kinase 1 (Homo sapiens) (Q05397 whole entry, looked up): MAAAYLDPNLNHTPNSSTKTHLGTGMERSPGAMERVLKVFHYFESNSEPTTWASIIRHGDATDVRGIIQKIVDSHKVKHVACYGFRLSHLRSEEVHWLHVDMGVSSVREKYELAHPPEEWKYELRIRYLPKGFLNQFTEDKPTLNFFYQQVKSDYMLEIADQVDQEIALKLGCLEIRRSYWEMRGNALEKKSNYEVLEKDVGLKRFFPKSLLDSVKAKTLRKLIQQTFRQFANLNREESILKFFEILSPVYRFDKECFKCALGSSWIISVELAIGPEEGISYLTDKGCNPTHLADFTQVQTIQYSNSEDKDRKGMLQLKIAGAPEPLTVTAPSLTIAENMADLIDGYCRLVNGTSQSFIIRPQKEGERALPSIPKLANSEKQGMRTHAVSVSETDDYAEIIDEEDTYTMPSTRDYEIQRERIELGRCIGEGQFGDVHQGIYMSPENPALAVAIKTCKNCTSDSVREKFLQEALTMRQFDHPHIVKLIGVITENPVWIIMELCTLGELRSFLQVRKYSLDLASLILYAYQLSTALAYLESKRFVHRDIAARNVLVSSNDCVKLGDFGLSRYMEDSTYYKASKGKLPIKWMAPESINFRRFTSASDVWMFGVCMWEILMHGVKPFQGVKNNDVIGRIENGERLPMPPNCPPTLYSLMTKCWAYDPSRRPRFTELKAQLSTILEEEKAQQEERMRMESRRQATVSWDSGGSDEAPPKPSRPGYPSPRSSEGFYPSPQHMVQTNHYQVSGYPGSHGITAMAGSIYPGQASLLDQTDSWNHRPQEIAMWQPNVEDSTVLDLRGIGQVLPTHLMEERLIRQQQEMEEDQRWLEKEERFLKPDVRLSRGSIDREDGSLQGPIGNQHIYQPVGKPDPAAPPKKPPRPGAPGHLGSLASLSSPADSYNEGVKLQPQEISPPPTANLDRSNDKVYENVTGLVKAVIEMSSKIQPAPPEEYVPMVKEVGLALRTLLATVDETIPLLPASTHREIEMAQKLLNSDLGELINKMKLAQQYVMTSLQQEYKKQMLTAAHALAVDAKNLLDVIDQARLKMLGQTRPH

Consider `CC(C)C(=C=CC[C@H](O)c1cccc(OCCO)c1)C[C@H](O)c1cc(Cl)cc(Cl)c1O`, for which the composite z-score in experiment [1] was 0.773; in experiment [3] it was 0.0916; in experiment [4], -0.154; in [5] it was 0.374; in experiment [6], 1.14; in experiment [7] it was 0.0431. In addition, the composite z-score in [8] is 0.801; in experiment [9], -0.331; in experiment [10], 0.943; in [11] it was -0.397; in experiment [12], 0.637; in experiment [13], 0.295. Further, the composite z-score in experiment [14] worked out at 0.713; in [15] it was 1.31; in experiment [16], 0.484; in experiment [18], 1.3; in experiment [19], 0.628. The composite Z-score in experiment [2] was -0.0673 (inactive). Also, the z-score in [17] is 0.487; in [20], -0.316 (inactive).

Consider `COC(=O)C(CC#Cc1ccc2c(c1)[C@]1(C(=O)N2)[C@H](c2ccccc2OCCO)N2[C@H](c3ccccc3)[C@H](c3ccccc3)OC(=O)[C@H]2[C@@H]1C(=O)NC[C@H](O)c1ccccc1)C(=O)OC`, for which the composite z-score is 0.42 in experiment [1]; -0.19 in [3]; 0.0537 in experiment [4]; 0.544 in experiment [5]; 1.83 in experiment [6]; 0.445 in [7]. Further, the composite z-score was 0.947 in [8]; 0.285 in [9]; 1.12 in [10]; 1.42 in experiment [11]; 1.23 in [12]; 3.08 in [13]. Moreover, the composite z-score came to 0.427 in [14]; 0.597 in [15]; 1.06 in [16]; 0.697 in [18]; 1.14 in [19]. The composite Z-score in [2] was 0.231 (inactive). The z-score in [17] is -0.789; in experiment [20] it was -0.832 (inactive).

For the molecule `C=CCC(OC(C)=O)[C@@H]1[C@@H](N(Cc2cc3ccccc3o2)C(=O)c2ccc(-c3ccccc3)cc2)c2cc(OCCCO)ccc2N1C(=O)c1ccc2ccccc2c1` (stereo not given in full), the composite z-score is 0.0005 in experiment [1]; -0.154 in experiment [3]; -0.106 in experiment [4]; -0.105 in [5]; 0.612 in experiment [6]; 0.0944 in experiment [7]. The composite z-score was 0.095 in experiment [8]; 0.0295 in experiment [9]; -0.0066 in experiment [10]; 0.0895 in [11]; 0.0833 in experiment [12]; -0.394 in [13]. In addition, the composite z-score in [14] was 0.394; in experiment [15] it was 0.874; in experiment [16] it was -0.198; in experiment [18] it was 0.795; in [19] it was 0.196. The composite Z-score in experiment [2] was 0.142 (inactive). The figures for the z-score in [17] and in experiment [20] were 1.26 and -0.455 (inactive), respectively.

`COC1OC[C@]2(C)[C@H]3C4=C(CN2C(=O)OC(C)(C)C)[C@H](C)C(CO)C(CO)C4CC[C@@H]13` (stereo not given in full): the composite z-score in experiment [1] was 1.1; in [3] it was 0.239; in experiment [4], 0.35; in experiment [5], 0.805; in experiment [6] it was 2.88; in experiment [7], 0.875. Moreover, the composite z-score was 1.31 in experiment [8]; -0.675 in [9]; 1.17 in experiment [10]; 2.1 in [11]; 1.24 in [12]; 1.14 in experiment [13]. For the same molecule, the composite z-score in experiment [14] is 0.998; in [15] it was 1.05; in experiment [16], -0.636; in [18], -0.664; in experiment [19], 1.41. In experiment [2], the composite Z-score is 0.0112 (inactive). In addition, the z-score in experiment [17] is 2.03; in experiment [20], 0.0207 (inactive).

Consider `CCCNC(=O)[C@@]1(c2ccc([N+](=O)[O-])cc2)CC(=O)N(C2CCCCC2)[C@@H]1c1ccc(CO)cc1`, for which the composite z-score in experiment [1] was 0.0308; in experiment [3], 0.135; in experiment [4], -0.0406; in experiment [5], 0.66; in experiment [6], 2.01; in [7] it was 0.999. Moreover, the composite z-score in [8] was found to be 1.25; in experiment [9], 0.19; in experiment [10], 0.95; in [11], 1.86; in experiment [12], 1.24; in experiment [13] it was 0.548. In addition, the composite z-score in [14] was 0.831; in experiment [15], 1.24; in experiment [16], 1.66; in experiment [18], 0.344; in [19], 0.533. Moreover, the composite Z-score in experiment [2] was 0.173 (inactive). Also, the z-score in [17] was 1.34; in experiment [20] it was -0.92 (inactive).
